Experimental data published in publication PMC5540273 (PLoS ONE, 2017).

What follows are molecules tested on CLK1. Conditions: concentration: 1 μM, replicates: in singlicate; n = 1.
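Note: KINOMEscan kinase panel screen.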

SMILES | %Inh [%]
COc1cc2ncn(-c3cc(OCC4CCCO4)c(C(N)=O)s3)c2cc1OC (stereo not shown) [GSK204607] | 22
C[C@@H]1CCCCN1c1cc(-c2ccc3c(N)n[nH]c3c2)nc(N)n1 [GSK2258759] | 12
COc1ccc(C2=C(Nc3cccc(C(=O)O)c3)C(=O)NC2=O)cc1 [SB-390765] | 11
CCCc1ccc(S(=O)(=O)NC2CCN(c3ccnc(Nc4ccc(F)cc4)n3)C2)cc1 (stereo not shown) [GSK1379715] | 12
O=C(Nc1ccccc1)Nc1cccc(Oc2ccc3nccn3n2)c1 | 6
Cn1ccc2ncnc(Oc3ccc(Nc4nc5ccccc5[nH]4)cc3)c21 | 0
Cc1cccc(-c2cc(Nc3ccncc3)c3ccccc3n2)n1 [GSK223675] | 22
Cc1ccc(NC(=O)Nc2cccc(Cl)c2)cc1-c1ccc(C(=O)Nc2ccncc2)cc1 [GSK1398468] | 30
COc1ccc(CNC(=O)NC2CCN(c3ccnc(Nc4cc(OC)c(OC)c(OC)c4)n3)C2)cc1 (stereo not shown) [GSK1379748] | 11
O=S(=O)(c1ccc(-c2ccnc3[nH]ccc23)cc1)N1CCCC1 [GSK846226] | 63
COc1ccccc1-c1ccc2c(NC(=O)C3CC3)n[nH]c2n1 [SB-711239] | 3
Cl.O=C(Nc1cccc(-c2nn3ncccc3c2-c2ccnc(Nc3cccnc3)n2)c1)c1c(F)cccc1F [GSK312879] | 19
O=C(Nc1n[nH]c2nc(-c3nccs3)c(Br)cc12)C1CCCC1 [SB-742609] | 22
